Measurements published in the supplement of paper PMC11732987, “Enantioselective OTUD7B fragment discovery through chemoproteomics screening and high-throughput optimisation” (Communications Chemistry, 2025).

Legend:
Assay in all cases: log2 ratio of Biotin-Ahx-Ub-VS probe labelling (fragment/DMSO); higher = less target engagement (more negative = stronger competition), active = hit call of the paper (q ≤ 0.05, log2 ratio ≤ -1)
Conditions in all cases: compound concentration: 200 uM; treatment time: 3 h
USP42 = target: T1, USP42 (UniProt Q9H9J4)
T1 sequence (whole entry): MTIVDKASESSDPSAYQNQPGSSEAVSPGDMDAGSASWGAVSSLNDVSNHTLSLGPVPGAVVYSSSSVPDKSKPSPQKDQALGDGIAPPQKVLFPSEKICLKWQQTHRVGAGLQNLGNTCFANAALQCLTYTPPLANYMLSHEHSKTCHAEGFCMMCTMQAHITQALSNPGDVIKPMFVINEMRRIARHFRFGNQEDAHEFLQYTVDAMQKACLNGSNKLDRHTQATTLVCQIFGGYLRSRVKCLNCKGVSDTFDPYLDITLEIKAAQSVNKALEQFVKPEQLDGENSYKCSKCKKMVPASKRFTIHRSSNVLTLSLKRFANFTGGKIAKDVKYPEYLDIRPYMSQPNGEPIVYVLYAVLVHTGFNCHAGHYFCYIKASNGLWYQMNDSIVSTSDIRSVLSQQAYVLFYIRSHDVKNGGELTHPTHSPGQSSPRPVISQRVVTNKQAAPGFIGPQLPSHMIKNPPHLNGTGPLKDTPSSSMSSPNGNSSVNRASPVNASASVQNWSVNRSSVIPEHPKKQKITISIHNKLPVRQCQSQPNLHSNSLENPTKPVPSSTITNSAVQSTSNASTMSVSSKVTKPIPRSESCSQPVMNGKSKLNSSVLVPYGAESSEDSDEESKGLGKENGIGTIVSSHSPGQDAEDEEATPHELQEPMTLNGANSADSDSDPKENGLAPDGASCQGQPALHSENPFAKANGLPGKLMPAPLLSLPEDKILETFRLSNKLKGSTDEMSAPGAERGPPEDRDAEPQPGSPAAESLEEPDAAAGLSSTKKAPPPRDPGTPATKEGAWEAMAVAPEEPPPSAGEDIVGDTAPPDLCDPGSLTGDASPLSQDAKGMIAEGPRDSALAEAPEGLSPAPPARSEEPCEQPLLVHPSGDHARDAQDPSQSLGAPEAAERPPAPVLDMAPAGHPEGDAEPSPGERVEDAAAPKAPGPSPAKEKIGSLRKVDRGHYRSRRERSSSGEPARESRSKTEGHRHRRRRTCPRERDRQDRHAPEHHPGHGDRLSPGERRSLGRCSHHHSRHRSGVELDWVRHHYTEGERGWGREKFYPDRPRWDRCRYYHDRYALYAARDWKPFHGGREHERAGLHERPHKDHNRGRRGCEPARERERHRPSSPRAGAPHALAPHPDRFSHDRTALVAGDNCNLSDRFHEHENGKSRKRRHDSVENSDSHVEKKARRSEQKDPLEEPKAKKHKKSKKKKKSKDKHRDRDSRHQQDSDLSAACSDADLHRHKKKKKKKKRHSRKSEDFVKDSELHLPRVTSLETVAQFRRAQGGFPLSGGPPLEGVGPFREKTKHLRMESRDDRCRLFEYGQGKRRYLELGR
How it was run: (§1)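 Triplicate samples of HEK293T lysate, 495 µg each, received fragment at 200 µM or vehicle for 3 h, followed by Biotin-Ahx-Ub-VS (0.5 µM final) for 1 h. After NeutrAvidin enrichment of labelled DUBs and LysC/trypsin digestion, peptides were run by diaPASEF LC-MS/MS. The values are average log2 fragment/vehicle ratios from global-median-normalised Spectronaut label-free quantities, tested by unpaired t-test on proteins having ≥2 unique peptides.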

USP46 = USP46 (UniProt P62068)
USP46, sequence (P62068 whole entry): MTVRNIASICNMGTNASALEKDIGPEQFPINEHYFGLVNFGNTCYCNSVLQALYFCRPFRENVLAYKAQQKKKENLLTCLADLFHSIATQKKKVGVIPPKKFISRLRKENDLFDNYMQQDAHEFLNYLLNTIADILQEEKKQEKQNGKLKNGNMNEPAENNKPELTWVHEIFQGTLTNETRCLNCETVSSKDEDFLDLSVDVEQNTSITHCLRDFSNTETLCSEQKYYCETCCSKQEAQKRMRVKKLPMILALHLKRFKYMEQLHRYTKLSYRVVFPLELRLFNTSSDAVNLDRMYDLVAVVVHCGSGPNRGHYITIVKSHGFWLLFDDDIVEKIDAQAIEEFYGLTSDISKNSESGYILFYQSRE
How it was run: as §1

USP47 = target: T2, USP47 (UniProt Q96K76)
T2 sequence (whole entry): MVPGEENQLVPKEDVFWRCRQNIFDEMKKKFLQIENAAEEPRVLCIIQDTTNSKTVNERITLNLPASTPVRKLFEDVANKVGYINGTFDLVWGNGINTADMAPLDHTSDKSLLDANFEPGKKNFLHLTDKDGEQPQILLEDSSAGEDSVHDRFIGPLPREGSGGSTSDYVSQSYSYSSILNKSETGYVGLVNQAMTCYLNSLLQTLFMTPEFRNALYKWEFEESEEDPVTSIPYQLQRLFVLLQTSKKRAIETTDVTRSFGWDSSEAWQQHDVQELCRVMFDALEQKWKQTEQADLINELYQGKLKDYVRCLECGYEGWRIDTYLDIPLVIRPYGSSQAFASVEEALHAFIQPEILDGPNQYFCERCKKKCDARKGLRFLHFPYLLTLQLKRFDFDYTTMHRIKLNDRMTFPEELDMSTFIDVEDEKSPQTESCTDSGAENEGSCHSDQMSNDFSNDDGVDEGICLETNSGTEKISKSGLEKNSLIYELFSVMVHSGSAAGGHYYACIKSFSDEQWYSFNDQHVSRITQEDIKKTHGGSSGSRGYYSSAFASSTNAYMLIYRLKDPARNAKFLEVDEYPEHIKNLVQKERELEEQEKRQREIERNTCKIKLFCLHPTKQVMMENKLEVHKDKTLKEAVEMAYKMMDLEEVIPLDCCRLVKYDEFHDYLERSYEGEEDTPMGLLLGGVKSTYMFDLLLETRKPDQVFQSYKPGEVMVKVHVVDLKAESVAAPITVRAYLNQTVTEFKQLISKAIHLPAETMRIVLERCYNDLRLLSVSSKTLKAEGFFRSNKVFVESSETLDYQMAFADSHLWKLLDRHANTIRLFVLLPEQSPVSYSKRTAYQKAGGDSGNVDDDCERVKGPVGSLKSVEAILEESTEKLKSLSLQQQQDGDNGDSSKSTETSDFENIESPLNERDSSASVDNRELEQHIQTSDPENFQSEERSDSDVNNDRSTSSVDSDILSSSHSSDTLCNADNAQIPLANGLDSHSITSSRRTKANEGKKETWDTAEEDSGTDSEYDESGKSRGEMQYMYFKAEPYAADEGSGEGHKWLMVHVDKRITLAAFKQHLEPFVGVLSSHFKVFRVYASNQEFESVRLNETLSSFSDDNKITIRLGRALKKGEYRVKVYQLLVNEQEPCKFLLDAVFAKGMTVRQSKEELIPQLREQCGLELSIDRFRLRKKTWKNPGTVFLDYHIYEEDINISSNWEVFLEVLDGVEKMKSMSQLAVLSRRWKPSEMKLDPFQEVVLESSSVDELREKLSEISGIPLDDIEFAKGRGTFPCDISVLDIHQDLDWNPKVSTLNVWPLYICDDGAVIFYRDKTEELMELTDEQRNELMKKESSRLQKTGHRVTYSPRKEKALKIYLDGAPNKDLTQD
How it was run: as §1

USP48 = target: T3, USP48 (UniProt Q86UV5)
T3 sequence (whole entry): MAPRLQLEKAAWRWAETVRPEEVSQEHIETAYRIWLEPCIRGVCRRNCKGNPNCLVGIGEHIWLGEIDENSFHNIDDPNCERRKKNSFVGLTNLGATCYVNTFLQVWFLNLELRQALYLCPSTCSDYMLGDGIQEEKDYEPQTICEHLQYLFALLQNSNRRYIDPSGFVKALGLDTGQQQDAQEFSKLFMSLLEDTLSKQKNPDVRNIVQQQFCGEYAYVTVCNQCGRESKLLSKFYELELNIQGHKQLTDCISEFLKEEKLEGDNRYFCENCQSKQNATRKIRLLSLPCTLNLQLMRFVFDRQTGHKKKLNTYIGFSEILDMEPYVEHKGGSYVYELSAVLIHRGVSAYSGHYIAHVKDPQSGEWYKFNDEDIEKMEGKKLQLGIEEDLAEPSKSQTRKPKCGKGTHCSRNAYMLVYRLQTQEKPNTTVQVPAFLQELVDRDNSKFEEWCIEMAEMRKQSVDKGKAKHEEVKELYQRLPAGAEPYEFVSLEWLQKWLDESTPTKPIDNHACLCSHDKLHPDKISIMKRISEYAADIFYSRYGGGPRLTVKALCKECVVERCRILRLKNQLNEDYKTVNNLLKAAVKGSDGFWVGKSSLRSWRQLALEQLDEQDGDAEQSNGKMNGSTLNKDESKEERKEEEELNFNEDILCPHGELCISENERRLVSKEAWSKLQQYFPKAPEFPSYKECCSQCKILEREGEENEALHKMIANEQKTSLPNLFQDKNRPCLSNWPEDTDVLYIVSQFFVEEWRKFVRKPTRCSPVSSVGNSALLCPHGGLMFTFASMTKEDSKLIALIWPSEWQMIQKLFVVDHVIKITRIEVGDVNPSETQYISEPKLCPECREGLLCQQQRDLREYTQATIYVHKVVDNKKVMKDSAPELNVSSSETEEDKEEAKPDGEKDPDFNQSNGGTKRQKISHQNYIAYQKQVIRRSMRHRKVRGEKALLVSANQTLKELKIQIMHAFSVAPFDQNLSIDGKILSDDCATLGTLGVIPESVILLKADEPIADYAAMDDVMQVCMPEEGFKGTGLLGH
How it was run: as §1

USP5 = target: T4, USP5 (UniProt P45974)
T4 sequence (whole entry): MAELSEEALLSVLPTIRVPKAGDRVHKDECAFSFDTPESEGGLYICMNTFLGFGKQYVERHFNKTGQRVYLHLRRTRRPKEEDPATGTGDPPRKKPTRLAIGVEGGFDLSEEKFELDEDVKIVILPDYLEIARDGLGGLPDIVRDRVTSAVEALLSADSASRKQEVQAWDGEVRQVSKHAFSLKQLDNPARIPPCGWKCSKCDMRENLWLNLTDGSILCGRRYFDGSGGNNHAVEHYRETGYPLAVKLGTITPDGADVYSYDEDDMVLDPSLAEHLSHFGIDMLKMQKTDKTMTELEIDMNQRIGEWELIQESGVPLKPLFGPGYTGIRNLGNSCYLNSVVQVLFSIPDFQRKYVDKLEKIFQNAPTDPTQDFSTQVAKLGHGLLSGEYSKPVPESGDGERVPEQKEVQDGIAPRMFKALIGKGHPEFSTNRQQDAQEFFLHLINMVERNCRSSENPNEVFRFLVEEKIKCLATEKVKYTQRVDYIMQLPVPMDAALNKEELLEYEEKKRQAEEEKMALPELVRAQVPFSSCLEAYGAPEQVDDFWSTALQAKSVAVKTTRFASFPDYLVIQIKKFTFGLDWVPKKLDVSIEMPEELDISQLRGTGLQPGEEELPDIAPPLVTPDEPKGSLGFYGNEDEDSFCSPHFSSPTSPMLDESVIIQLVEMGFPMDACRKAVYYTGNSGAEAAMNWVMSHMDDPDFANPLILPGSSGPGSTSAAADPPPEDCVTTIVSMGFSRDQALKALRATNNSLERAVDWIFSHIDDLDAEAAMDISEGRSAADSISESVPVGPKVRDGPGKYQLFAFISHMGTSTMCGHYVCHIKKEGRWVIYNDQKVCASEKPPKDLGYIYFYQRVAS
How it was run: as §1

USP54 = USP54 (UniProt Q70EL1)
USP54, sequence (Q70EL1 whole entry): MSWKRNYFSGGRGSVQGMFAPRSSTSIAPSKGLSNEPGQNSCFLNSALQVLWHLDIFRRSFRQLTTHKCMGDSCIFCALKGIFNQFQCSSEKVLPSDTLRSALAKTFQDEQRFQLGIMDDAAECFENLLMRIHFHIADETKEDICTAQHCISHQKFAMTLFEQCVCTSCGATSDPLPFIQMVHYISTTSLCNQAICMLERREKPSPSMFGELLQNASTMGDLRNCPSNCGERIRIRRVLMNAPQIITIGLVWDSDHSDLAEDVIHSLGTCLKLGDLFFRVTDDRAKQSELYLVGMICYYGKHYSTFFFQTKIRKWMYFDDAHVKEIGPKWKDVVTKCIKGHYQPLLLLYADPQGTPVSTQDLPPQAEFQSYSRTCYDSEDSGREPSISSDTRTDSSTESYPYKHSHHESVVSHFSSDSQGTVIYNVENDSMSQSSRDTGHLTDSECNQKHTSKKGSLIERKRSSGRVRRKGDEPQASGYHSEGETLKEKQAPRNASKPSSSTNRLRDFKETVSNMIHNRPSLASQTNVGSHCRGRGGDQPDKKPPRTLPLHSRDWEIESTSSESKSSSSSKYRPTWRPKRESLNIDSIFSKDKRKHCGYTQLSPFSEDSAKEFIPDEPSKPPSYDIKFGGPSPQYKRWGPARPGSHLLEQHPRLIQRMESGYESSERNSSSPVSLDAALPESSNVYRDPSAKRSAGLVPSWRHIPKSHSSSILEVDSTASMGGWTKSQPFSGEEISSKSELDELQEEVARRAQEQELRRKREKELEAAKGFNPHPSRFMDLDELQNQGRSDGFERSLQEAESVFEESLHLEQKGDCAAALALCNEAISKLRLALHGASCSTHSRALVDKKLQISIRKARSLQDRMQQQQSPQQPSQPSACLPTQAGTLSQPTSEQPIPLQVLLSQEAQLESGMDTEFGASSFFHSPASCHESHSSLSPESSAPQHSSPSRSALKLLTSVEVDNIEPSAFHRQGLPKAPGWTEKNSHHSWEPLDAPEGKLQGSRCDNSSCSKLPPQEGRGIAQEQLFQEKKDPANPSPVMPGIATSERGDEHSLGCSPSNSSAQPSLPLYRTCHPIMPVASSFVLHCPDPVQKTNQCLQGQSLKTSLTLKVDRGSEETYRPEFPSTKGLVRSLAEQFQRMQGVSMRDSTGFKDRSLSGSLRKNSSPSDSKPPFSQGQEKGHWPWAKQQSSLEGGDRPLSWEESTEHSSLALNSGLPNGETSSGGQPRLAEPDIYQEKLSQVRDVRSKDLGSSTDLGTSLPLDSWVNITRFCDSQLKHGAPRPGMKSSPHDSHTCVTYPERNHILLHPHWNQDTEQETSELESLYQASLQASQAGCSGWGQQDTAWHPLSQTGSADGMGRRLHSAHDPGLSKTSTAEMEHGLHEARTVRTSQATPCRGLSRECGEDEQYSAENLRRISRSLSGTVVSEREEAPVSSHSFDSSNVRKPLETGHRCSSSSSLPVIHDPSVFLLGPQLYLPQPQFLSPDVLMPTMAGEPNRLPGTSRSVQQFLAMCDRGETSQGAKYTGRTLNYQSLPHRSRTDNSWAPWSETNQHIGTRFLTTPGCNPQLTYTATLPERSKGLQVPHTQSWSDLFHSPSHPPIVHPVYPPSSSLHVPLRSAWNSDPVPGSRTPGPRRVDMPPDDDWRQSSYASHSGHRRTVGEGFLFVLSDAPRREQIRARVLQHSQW
How it was run: as §1

USP7 = USP7 (UniProt Q93009)
USP7, sequence (Q93009 whole entry, looked up): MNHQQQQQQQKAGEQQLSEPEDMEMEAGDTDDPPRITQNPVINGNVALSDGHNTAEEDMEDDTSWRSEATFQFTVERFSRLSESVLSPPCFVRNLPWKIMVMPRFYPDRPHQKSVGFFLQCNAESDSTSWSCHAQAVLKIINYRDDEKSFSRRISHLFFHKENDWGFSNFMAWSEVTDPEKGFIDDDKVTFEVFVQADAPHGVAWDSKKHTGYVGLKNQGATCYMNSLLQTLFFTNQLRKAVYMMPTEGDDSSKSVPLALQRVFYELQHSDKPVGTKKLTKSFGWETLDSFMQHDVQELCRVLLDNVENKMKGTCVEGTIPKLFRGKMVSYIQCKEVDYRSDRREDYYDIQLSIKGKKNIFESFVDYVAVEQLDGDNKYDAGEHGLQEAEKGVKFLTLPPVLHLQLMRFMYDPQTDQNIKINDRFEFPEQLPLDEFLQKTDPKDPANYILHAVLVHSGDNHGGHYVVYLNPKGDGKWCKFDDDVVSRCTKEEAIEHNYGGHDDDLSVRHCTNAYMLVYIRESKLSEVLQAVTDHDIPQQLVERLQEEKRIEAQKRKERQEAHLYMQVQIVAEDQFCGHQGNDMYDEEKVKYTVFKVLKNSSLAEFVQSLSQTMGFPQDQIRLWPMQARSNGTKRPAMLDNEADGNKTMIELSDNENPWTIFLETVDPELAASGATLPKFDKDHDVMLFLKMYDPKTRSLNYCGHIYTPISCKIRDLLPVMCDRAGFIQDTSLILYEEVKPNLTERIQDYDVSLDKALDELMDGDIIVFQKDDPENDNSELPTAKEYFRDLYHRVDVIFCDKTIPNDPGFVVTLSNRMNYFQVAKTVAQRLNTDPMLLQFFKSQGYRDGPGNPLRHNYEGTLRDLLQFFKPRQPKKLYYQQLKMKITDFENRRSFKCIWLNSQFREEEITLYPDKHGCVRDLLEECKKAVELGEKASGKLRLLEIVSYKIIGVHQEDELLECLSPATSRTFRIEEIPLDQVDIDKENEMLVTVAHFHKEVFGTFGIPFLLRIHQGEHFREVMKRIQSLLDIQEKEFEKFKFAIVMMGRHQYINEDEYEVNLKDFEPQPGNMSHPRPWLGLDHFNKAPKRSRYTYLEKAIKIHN
How it was run: as §1

USP8 = target: T5, USP8 (UniProt P40818)
T5 sequence (whole entry): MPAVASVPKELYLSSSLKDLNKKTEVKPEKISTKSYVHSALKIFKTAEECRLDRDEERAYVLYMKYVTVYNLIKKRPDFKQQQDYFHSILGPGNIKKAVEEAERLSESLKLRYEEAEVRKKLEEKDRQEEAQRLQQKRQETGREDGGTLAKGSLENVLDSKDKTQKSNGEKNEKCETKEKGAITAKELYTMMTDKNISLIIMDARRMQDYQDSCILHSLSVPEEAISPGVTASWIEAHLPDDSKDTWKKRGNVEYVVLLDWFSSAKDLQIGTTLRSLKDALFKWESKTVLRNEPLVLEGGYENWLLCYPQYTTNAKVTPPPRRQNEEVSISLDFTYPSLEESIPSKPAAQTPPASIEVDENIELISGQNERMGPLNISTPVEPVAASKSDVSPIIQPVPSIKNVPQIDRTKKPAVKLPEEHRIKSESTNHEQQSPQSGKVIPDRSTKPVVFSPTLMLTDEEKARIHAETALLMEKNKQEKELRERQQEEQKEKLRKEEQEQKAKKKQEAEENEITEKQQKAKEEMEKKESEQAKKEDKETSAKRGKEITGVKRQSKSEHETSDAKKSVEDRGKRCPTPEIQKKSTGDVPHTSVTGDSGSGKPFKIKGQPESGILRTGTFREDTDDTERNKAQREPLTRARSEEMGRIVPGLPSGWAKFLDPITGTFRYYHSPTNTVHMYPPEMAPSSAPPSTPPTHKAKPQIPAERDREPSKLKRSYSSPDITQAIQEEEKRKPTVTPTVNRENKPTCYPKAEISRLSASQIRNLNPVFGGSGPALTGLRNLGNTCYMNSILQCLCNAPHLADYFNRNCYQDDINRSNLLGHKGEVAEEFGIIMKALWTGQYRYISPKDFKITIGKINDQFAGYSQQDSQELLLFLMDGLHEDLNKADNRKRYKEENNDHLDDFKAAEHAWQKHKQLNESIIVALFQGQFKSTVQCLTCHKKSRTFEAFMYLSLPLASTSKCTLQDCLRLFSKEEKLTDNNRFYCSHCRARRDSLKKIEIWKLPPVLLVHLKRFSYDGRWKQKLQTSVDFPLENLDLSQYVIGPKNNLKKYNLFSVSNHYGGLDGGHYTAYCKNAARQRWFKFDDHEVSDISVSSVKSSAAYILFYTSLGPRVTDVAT
How it was run: as §1

USP9X = USP9X (UniProt Q93008)
How it was run: as §1

UniProt O00487 = target: UniProt O00487
UniProt O00487, sequence (O00487 whole entry): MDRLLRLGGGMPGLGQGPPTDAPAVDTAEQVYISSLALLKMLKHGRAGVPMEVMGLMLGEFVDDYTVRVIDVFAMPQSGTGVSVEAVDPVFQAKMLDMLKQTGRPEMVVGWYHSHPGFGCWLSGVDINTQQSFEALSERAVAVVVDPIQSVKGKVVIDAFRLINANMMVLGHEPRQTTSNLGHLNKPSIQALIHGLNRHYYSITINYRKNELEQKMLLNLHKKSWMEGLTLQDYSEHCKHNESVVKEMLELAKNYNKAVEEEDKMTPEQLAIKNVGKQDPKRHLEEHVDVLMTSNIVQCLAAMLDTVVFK
How it was run: as §1

Measured: log2 ratio of Biotin-Ahx-Ub-VS probe labelling

O=C(CCl)Nc1nc(-c2cccs2)cs1
inactive: USP42 0.598 | USP46 -0.255 | USP47 -0.799 | USP48 -0.537 | USP5 0.0914 | USP54 0.00682 | USP7 -0.679 | USP8 0.0395 | USP9X -0.505 | UniProt O00487 -0.17
